Here are results for 35 compounds from PubChem BioAssay (NCATS).

Structures are written as SMILES. Inconclusive results are not listed. Activity calls are given as the source filed them. Calls come from the whole dose curve; as a rule, active = well fitted cell-killing curve with a large enough effect; inconclusive = small, poorly fitted or top-dose-only effect, or effect the other way; inactive = no such curve, though single readings can be large or run the other way.
Potency is the fitted concentration of half-maximal effect.

The first assay is described as follows: Quantitative High-Throughput drug screen in 47 multiple myeloma cell lines against the NCATS MIPE library collection: JIM1_ECACC cell viability assay (AID 1918964). As to conditions: JIM1 myeloma viability, CellTiter-Glo ATP luminescence, 48 h; series mostly up to 45.8 µM. A digest of the protocol:
(§1)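 Relative luminescence from CellTiter-Glo served as the viability signal, referenced to DMSO-treated (100%) and cell-free medium (0%) controls. Treatment lasted 48 hours at 37C with 500 cells per well.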
In general terms: Cellular ATP, detected with luciferase, serves as a proxy for viable cell number.
With `CCCCn1c(=O)n(Cc2ccccc2F)c(=O)c2[nH]c(Cc3ccc(NC(C)=O)cc3)nc21`, the Potency was 0.0042 µM (active). With `Cn1c(=O)c(-c2c(Cl)cccc2Cl)cc2cnc(Nc3cccc(C(=O)O)c3)nc21`, the Potency was 0.0264 µM (active). On the same count and under the same terms, with `Cc1nc2c([nH]1)CCN(C(=O)c1ccc(NC(=O)c3ccccc3-c3ccccc3)cc1)c1ccccc1-2` the entry was “inactive”. Consider `O=C(Nc1cccc(C(F)(F)F)c1)Nc1cc(S(=O)(=O)NC2CC2)ccc1-c1ccsc1`, for which the Potency result is “inactive”. The same measure, in the same setting: the same measure for `COC(=O)N1CCN(Cc2cccc(NC(=O)Nc3ccc(C)nc3)c2F)CC1`: “inactive”; for `CN(C)c1nc(Cc2ccc(NC(=O)c3ccc(C(F)(F)F)cc3)cc2)nc(N(C)C)c1CC(=O)O`: “inactive”; for `CC(C)CNc1ccnc(NCc2csc(-c3ccccc3)n2)n1`: 11.8 µM (active).

Turning to `CNC1CCC(N(Cc2cccc(-c3ccncc3)c2)C(=O)c2sc3ccccc3c2Cl)CC1` (configuration not stated), the Potency is 14.8 µM (active).

With `CCc1cccc(CC)c1NC(=O)N1Cc2[nH]nc(NC(=O)c3ccc(N4CCN(C)CC4)cc3)c2C1`, the Potency result is “inactive”.

The nature of another assay: Quantitative High-Throughput drug screen in 47 multiple myeloma cell lines against the NCATS MIPE library collection: INA6_PLB cell viability assay (AID 1918965; note: nearly all actives have a fitted effect of over 55% in size). As to conditions: INA6 myeloma viability, CellTiter-Glo ATP luminescence, 48 h; series mostly up to 45.8 µM. A digest of the protocol:
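CellTiter-Glo ATP luminescence gave viability after 48 h compound treatment at 37C of 500 multiple myeloma cells per well. Normalisation used DMSO-only wells as 100% and media-only wells as 0% viability; primary qHTS of approved and investigational drugs.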
As for `Cc1cccc2c1CC[C@H](CN1CCC(c3c(Cl)cccc3Cl)CC1)C[C@@H]2O`, the Potency was 18.7 µM (active).

`N#Cc1ccc(Oc2ccc3c(c2)COB3O)cc1`: the Potency is 20.9 µM (active). Still for that read-out and setting: with `CC(=O)Nc1cccc(-n2c(=O)n(C3CC3)c(=O)c3c(Nc4ccc(I)cc4F)n(C)c(=O)c(C)c32)c1` the figure was 0.0418 µM (active).

As for `CN(C)CCOc1cc(-c2cn[nH]c2)ccc1NC(=O)C1COc2ccccc2O1` (configuration not stated), the Potency was 13.2 µM (active). Take `O=C(CC12CC3CC(CC(C3)C1)C2)Nc1cccc2nc(NCCNCCO)ccc12`: the Potency is 9.35 µM (active). Regarding `CS(=O)(=O)c1ccc(C2=C(c3ccccc3)C(=O)OC2)cc1`, the Potency result is “inactive”. Consider `CCN1CCC(n2cc(CNc3cc(Cl)c4ncc(C#N)c(Nc5ccc(F)c(Cl)c5)c4c3)nn2)CC1`, for which the Potency was 20.9 µM (active). As to `CN(C)c1nc(Cc2ccc(NC(=O)c3ccc(C(F)(F)F)cc3)cc2)nc(N(C)C)c1CC(=O)O`, the Potency result was “inactive”. The same measure, in the same setting: the same measure for `COc1nccc(-c2c(-c3ccc(F)cc3)ncn2C2CCC(O)CC2)n1` (configuration not stated): 13.2 µM (active); for `Cc1ccccc1C(C(=O)NC1CCCCC1)N(C(=O)CNc1ccc(C#N)cc1)c1cccc(F)c1` (configuration not stated): “inactive”; for `CNC1CCC(N(Cc2cccc(-c3ccncc3)c2)C(=O)c2sc3ccccc3c2Cl)CC1` (configuration not stated): 7.43 µM (active). With `CCN1C[C@H](C)n2c(c(O)c3c(=O)n(Cc4ccc(F)c(Cl)c4)nc(C(=O)NC)c32)C1=O`, the Potency result is “inactive”. Regarding `CCc1cccc(CC)c1NC(=O)N1Cc2[nH]nc(NC(=O)c3ccc(N4CCN(C)CC4)cc3)c2C1`, the Potency is 4.69 µM (active). For `CCCCC(F)(F)[C@@]1(O)CC[C@H]2[C@H](CC(=O)[C@@H]2CCCCCCC(=O)O)O1`, the Potency result was “inactive”.

Take `c1cc(OCCN2CCCCC2)cc(-c2n[nH]c3ccc(-c4ncn[nH]4)cc23)c1`: the Potency is 6.62 µM (active). As for `CCNC(=O)c1noc(-c2cc(C(C)C)c(O)cc2O)c1-c1ccc(CN2CCOCC2)cc1`, the Potency was 0.0833 µM (active). The same measure, in the same setting: the same measure for `CC(C)(C)c1nc(-c2cccc(NS(=O)(=O)c3c(F)cccc3F)c2F)c(-c2ccnc(N)n2)s1`: 0.264 µM (active).

Turning to `COc1cc2ncnc(Nc3cc(Br)c(O)c(Br)c3)c2cc1OC`, the Potency was 0.148 µM (active).

On to `Nc1ncnc2c1c(-c1cccc(OCc3ccccc3)c1)cn2C1CC(CN2CCC2)C1` (configuration not stated), for which the Potency is 20.9 µM (active).

A short description of another assay: Quantitative High-Throughput drug screen in 47 multiple myeloma cell lines against the NCATS MIPE library collection: JJN3_DSMZ cell viability assay (AID 1918966; note: nearly all actives have a fitted effect of over 50% in size). The note with it: JJN3 myeloma cells viability, CellTiter-Glo ATP, 48 h; series mostly up to 45.8 µM. In short, it runs like this:
as §1
`C=CC(=O)Nc1cccc(Sc2nc(Nc3ccc(N4CCN(C)CC4)cc3)ncc2Cl)c1`: the Potency was 37.2 µM (active). Still for that read-out and setting: the same measure for `C[C@@H](NC(=O)c1ncnc(N)c1Cl)c1ncc(C(=O)Nc2cc(C(F)(F)F)c(Cl)cn2)s1`: 18.7 µM (active); for `Cn1c(=O)c(-c2c(Cl)cccc2Cl)cc2cnc(Nc3cccc(C(=O)O)c3)nc21`: 4.18 µM (active); for `Cc1nc2c([nH]1)CCN(C(=O)c1ccc(NC(=O)c3ccccc3-c3ccccc3)cc1)c1ccccc1-2`: “inactive”. On the same count and under the same terms, the same measure for `Cc1c(C(=O)Nc2ccc(N3C[C@@H](C)O[C@@H](C)C3)nc2)cccc1-c1ccc(OC(F)(F)F)cc1`: 14.8 µM (active); for `O=C(CC12CC3CC(CC(C3)C1)C2)Nc1cccc2nc(NCCNCCO)ccc12`: 9.35 µM (active); for `CCN1CCC(n2cc(CNc3cc(Cl)c4ncc(C#N)c(Nc5ccc(F)c(Cl)c5)c4c3)nn2)CC1`: 20.9 µM (active).

In the case of `Cc1cnc(-c2cc(N3CCN(C(=O)CCS(C)(=O)=O)CC3)ncc2Cl)c(C)c1`, the Potency result is “inactive”. Same read-out and setting: the same measure for `Nc1ccc(-c2ccc3ncc4ccc(=O)n(-c5cccc(C(F)(F)F)c5)c4c3c2)cn1`: 0.0235 µM (active); for `c1ccc(-c2oc3ncnc(NC[C@@H]4CCCO4)c3c2-c2ccccc2)cc1`: 16.6 µM (active). Still for that read-out and setting: the same measure for `CNC1CCC(N(Cc2cccc(-c3ccncc3)c2)C(=O)c2sc3ccccc3c2Cl)CC1` (configuration not stated): 18.7 µM (active). Same read-out and setting: the same measure for `CCc1cccc(CC)c1NC(=O)N1Cc2[nH]nc(NC(=O)c3ccc(N4CCN(C)CC4)cc3)c2C1`: 1.66 µM (active); for `Cn1cnc(-c2cc3nccc(Oc4ccc(NC(=S)NC(=O)Cc5ccccc5)cc4F)c3s2)c1`: 16.6 µM (active); for `c1cc(OCCN2CCCCC2)cc(-c2n[nH]c3ccc(-c4ncn[nH]4)cc23)c1`: 11.8 µM (active). Regarding `CC1(COc2ccc3c(c2)ncn3-c2ccc3cccc(N4CCC(N)CC4)c3n2)COC1`, the Potency was 0.418 µM (active).

Take `CC(C)(C)c1nc(-c2cccc(NS(=O)(=O)c3c(F)cccc3F)c2F)c(-c2ccnc(N)n2)s1`: the Potency is 3.32 µM (active). On the same count and under the same terms, with `COc1ccc(-c2ccc3ncc4c(c3c2)n(-c2ccc(N3CCNCC3)c(C(F)(F)F)c2)c(=O)n4C)cn1` the figure was 0.0066 µM (active); with `Nc1ncnc2c1c(-c1cccc(OCc3ccccc3)c1)cn2C1CC(CN2CCC2)C1` (configuration not stated), 4.69 µM (active); with `COc1ccc(CCC(=O)Nc2nc3ccc(Cl)cc3s2)cc1OC`, “inactive”.
